Bioassay records: PubChem, National Center for Advancing Translational Sciences (NCATS)
LASV entry inh – blocks Lassa virus binding to or entry into cells; 300,000 tested, 1.2% active; Lassa virus pseudotype entry inhibition, cell reporter; Potency, µM (series often up to 37.9 µM), usual class: inhibitors; calls by dose curve; tested in HEK293 cells; note: nearly all actives have a fitted effect of over 50% in size
HCV inh – blocks hepatitis C virus. Huh7.5.1 HCVcc-Cre infection, luciferase reporter, 44 h. 340,000 tested, 3.4% active. AID 651820. Potency, µM (top dose mostly 41.8 µM), most hits filed as inhibitors
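Compounds are dispensed onto cells plated 4 h earlier at 1,000 per well, with HCVcc-Cre virus (about 0.5 moi) added next. Following 44 h of culture, luminescent signal is measured for 15 sec after 15 min with substrate at room temperature.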
HCMV antiviral – human cytomegalovirus inhibition; HFF cells, HCMV-luciferase reporter, 72 h; stronger effect = lower value; activity change, negative = inhibition, % at 57.5 µM; 410,000 tested, 4.5% active; in the data active = activity change below about -60%; inconclusive = no clear call, values can overlap the other calls; inactive = above about -39%
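After 16 h attachment at 37C, HFF cells received test compound and HCMV-luciferase (1 PFU/cell); reporter luminescence read 72 h later, data normalized against buffer-only and known inhibitor Salinomycin.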
SARS PLP yeast – inhibitors of SARS-CoV papain-like protease in yeast | 330,000 tested, 0.19% active | Potency, µM (titrated, usually from 32.9 µM), most hits filed as activators | S. cerevisiae expressing SARS-CoV PLpro, growth rescue; calls by dose curve; note: nearly all actives have a fitted effect of over 55% in size
MARV entry inh – inhibitors of Marburg virus binding or cell entry; Marburg virus pseudotyped entry inhibition, cell reporter; Potency, µM (series often up to 37.8 µM), most hits filed as inhibitors; 300,000 tested, 1.8% active; calls by dose curve; tested in HEK293 cells
FMDV antiviral – foot and mouth disease virus antiviral activity; FMDV antiviral cell-based qHTS; Potency, µM (highest dose often 57.9 µM), usual class: inhibitors; 410,000 tested, 1.2% active; calls by dose curve; tested in HEK293T cells; note: read-out not given here; nearly all actives have a fitted effect of over 45% in size
HCV confirm – confirmation of hepatitis C virus inhibitors; shares compounds with HCV inh; HCVcc-Cre infectious virus cell assay, luciferase, inhibition; Potency, µM (titrated, usually from 41.8 µM), usual class: inhibitors; 640 tested, 78% active; AID 720575; note: nearly all actives have a fitted effect of over 80% in size
HCV cytotox – counter-screen for HCV inhibitors: host cell cytotoxicity | shares compounds with HCV inh | HCV host cell line cytotoxicity counterscreen | Potency, µM (highest dose often 41.8 µM), actives largely listed as inhibitors | 640 tested, 22% active;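 note: 44 h compound exposure; nearly all actives have a fitted effect of over 55% in size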
Hits are given with their value; . = inactive; ? = inconclusive; / = no result given; ! = not active in a repeat. An excerpt weighted towards active compounds, which were near 8% of everything screened. Unless noted, calls come from the whole dose curve; as a rule, active = well fitted curve in the direction sought with a large enough effect; inconclusive = small, poorly fitted or top-dose-only effect, or another doubt; inactive = no such curve, though single readings can be large; an effect the other way counts as inactive or inconclusive.

SMILES	LASV entry inh	HCV inh	HCMV antiviral	SARS PLP yeast	MARV entry inh	FMDV antiviral	HCV confirm	HCV cytotox
CCn1cc(C(=O)N2CCN(c3ccccc3)CC2)c(=O)c2cc(S(=O)(=O)N3CCCC3)ccc21	.	/	.	/	.	.	/	/
CCN1CCC(N(Cc2ccc3c(c2)OCO3)C(=O)Nc2ccccc2OC)CC1	.	/	.	/	/	.	/	/
Cc1ccc(CC(=O)NCc2nc(-c3ccccc3)no2)cc1	.	/	.	/	.	.	/	/
Cc1ccc(CN(Cc2ccccc2)C(=S)Nc2ccccc2C)o1	?	3.2µM	.	.	.	.	.	.
COc1ccc(CN2C(=O)C(n3cccc3)c3cc(OC)ccc32)cc1 (centres undefined)	/	/	.	/	/	/	/	/
CN1CCc2nc(SCC(=O)Nc3cccc(F)c3)c(C#N)c(-c3cccs3)c2C1	.	?	.	.	.	.	?	.
COc1cc2c(cc1NC(=O)C(Cl)Cl)-c1ccc(NC(=O)C(Cl)Cl)cc1C2	?	?	-67.8	/	?	.	17.7µM	?
CC1CCC(NC(=O)CCc2cn(Cc3ccc(F)cc3)c3ccccc23)CC1 (centres undefined)	?	/	.	/	/	.	/	/
ON=C1c2cc(OCCN3CCCCC3)ccc2-c2ccc(OCCN3CCCCC3)cc21	?	3.2µM	/	.	3.2µM	.	?	.
Cc1ccc2c(c1)c1c3n2CC(=C2C(=O)OC(C)(C)OC2=O)NC3CCC1 (centres undefined)	.	5µM	.	.	.	/	28µM	.
CN1CCc2nc(SCCOc3ccccc3)c(C#N)cc2C1	.	3.5µM	.	.	.	/	?	.
Cc1ccc(NC2=C/C(=N\S(=O)(=O)c3cccs3)c3ccccc3C2=O)c(C)c1	?	5.6µM	/	.	?	25µM	2.5µM	3.5µM
O=C(c1ccccc1)N1CCC(c2nc(-c3ccc(S(=O)(=O)NCC4CCCO4)cc3)no2)CC1 (centres undefined)	.	2.8µM	-89	.	?	/	3.5µM	8.9µM
CCSc1nnc2c(n1)OC(CC)N(C(C)=O)c1ccccc1-2 (centres undefined)	.	/	.	/	.	.	/	/
COc1ccc([N+](=O)[O-])cc1NC(=O)C(C)Sc1nc(C)c(C)c(C)n1 (centres undefined)	.	5.6µM	.	.	.	.	13µM	.
CC(=O)Nc1ccc(NC(=O)/C=C/c2ccc3c(c2)OCO3)cc1	.	?	?	.	.	.	/	/
CCOC(=O)c1c(C)n(C)c2cc(Br)c(OC)cc12	.	7.9µM	.	.	.	.	14µM	.
Nc1nc(Cl)cc(N2CCC(c3cc(-c4ccc(Cl)cc4)n[nH]3)CC2)n1	6.5µM	4µM	-104	.	?	16µM	11µM	?
C/C=C/c1ccc(OCC(=O)O)c(OC)c1	.	.	.	.	.	.	/	/
Cc1cc(/C=N/NC(=O)c2ccccc2F)c(C)n1-c1ccccc1	/	7.9µM	?	.	/	.	?	.
Cc1cccc(C(=O)Nc2ccc(N3CCN(C(=O)c4ccco4)CC3)cc2)c1	.	.	.	.	?	.	/	/
Cn1ncc2c(NCc3ccc(Cl)cc3)ncnc21	.	/	?	/	/	.	/	/
Nc1ccc2c(c1)C(=O)c1ccc(Br)cc1-2	.	?	.	/	.	.	.	.
O=C(CSc1nc2nn(-c3ccccc3)c(=O)c-2c2n1CCCCC2)Nc1ccccc1[N+](=O)[O-]	.	?	.	.	.	.	14µM	.
CCN(CC)CCCNC(=O)c1cc(-c2ccc(Cl)cc2)on1	.	8.9µM	.	.	?	.	22µM	.
SMILES	LASV entry inh	HCV inh	HCMV antiviral	SARS PLP yeast	MARV entry inh	FMDV antiviral	HCV confirm	HCV cytotox
COc1cccc(NC(=O)N2CCc3nc(NCc4cccc(Oc5ccccc5)c4)ncc3C2)c1	/	/	?	/	/	.	/	/
COc1ccc(OC[C@H]2CN3[C@H](c4ccc(Br)cc4)[C@H](C)CC[C@H]3C(=O)O2)cc1	/	/	/	/	.	/	/	/
COc1ccc(NS(=O)(=O)c2ccc3nc(COc4ccc5ccccc5c4)[nH]c3c2)cc1	?	7.9µM	?	.	?	?	20µM	.
S=C(Nc1ccccc1)Nc1ccccn1	/	/	.	/	/	.	/	/
COc1ccc(S(=O)(=O)NCC(c2ccco2)S(=O)(=O)c2cccs2)cc1C (centres undefined)	?	/	?	/	/	.	/	/
Nc1nc2ccccc2n1C(=O)c1ccccc1	/	.	.	.	/	.	/	/
COc1ccc(NC(=S)NCCSc2ccc(Cl)cc2)c(OC)c1	?	5.6µM	.	.	?	.	25µM	.
CN1CCC(=C2c3ccccc3CCc3sccc32)CC1	/	?	/	.	/	?	3.1µM	.
CCOc1ccc(CCNC(=O)CSCc2nc(-c3cccc(C)c3)oc2C)cc1OCC	.	/	.	/	?	?	/	/
CC#CCOC(=O)c1c(C)nc2sc3c(c2c1N)CCC(O)C3 (centres undefined)	?	7.1µM	?	/	.	?	22µM	?
O=c1c2cccc3c2c(nn1CN1CCOCC1)-c1ccccc1-3	?	?	/	.	?	.	/	/
Cc1ccnc(NC(=O)CCCOc2cc(=O)n(C)c3ccccc23)c1	.	3.5µM	-101	.	?	.	7.9µM	?
CC(=O)c1ccc(NC(=O)NCCc2c[nH]c3ccccc23)cc1	.	/	.	/	.	.	/	/
CCC(=O)NC(c1cccs1)c1cc(Cl)c2cccnc2c1O (centres undefined)	/	4µM	?	.	/	.	7µM	11µM
Cc1cc2c(cc1S(=O)(=O)Nc1cccc(C#N)c1)OCC(=O)N2	.	/	?	/	/	.	/	/
Cc1cc(C)nc(N/N=C/c2ccccc2)n1	.	.	.	.	.	.	/	/
O=S1(=O)c2ccc(Br)cc2N2CCC[C@@H]2CN1Cc1ccc(Cl)cc1	?	8.9µM	.	/	/	?	?	.
CCCC(=O)NC(=S)Nc1ccc(N2CCN(C(=O)c3cccs3)CC2)cc1	?	0.79µM	.	.	?	?	?	.
COc1ccc(N=Nc2c(C)[nH]c3ccccc23)cc1	.	7.08µM	.	/	?	.	19.9µM	.
O=C(NC1CCS(=O)(=O)C1)/C(=C/c1ccco1)NC(=O)c1ccccc1 (centres undefined)	.	7.1µM	.	.	.	.	.	.
CCc1ccc(CNC(=O)c2ccc(NC(=O)N3CC(C)Sc4ccccc43)cc2)cc1 (centres undefined)	.	/	.	/	?	.	/	/
Cc1nn(CC(=O)NCc2ccc(N(C)C)cc2)c(=O)c2c(C)n(-c3ccc(Cl)cc3)nc12	.	/	.	/	/	?	/	/
CCN(CC)S(=O)(=O)c1ccc(Oc2ccc(S(=O)(=O)N(CC)CC)cc2)cc1	15µM	2.8µM	.	.	?	?	2.5µM	2.8µM
CCCCCn1c(=N)c(S(=O)(=O)c2ccccc2)cc2c(=O)n3cccc(C)c3nc21	?	/	.	/	.	.	/	/
CCCOc1ccc(/C=C/C(=O)Nc2ccc([N+](=O)[O-])cc2)cc1	?	3.55µM	-69.6	.	1.78µM	5.62µM	7.91µM	19.9µM
Cc1cc(C[n+]2ccccc2)c2nsnc2c1	.	?	?	.	.	/	3.5µM	13µM
